The source made the active and inactive calls. The call rests on the fitted dose curve; in most records, active means well fitted curve in the direction sought with a large enough effect; inactive means no such curve, though single readings can be large or run the other way.
Test: qHTS profiling of inhibitors of Plasmodium falciparum (3D7) proliferation (acoustic dispense)
Conditions: P. falciparum 3D7 in erythrocytes, SYBR Green, 72 h; series mostly up to 49.8 µM
From the text: Plasmodium falciparum is a virulent malarial parasite that kills 1-2 million people worldwide each year. Transmitted by mosquitoes, the sporozoite form of the parasite enters the blood stream to infect hepatocytes, where they become merozoites that infect red blood cells (erythrocytes). Within erythrocytes, merozoites begin a […] cycle of growth and division, after which the parasite is released to infect new red blood cells. Gametocytes, which form within erythrocytes as well, circulate in the bloodstream and are ingested by the mosquito, thereby completing the life cycle. To profile malarial isolates for differential chemical responses and to identify inhibitors of malarial growth, an assay that measures P. falciparum growth and replication within erythrocytes was employed. This assay uses a DNA binding fluorescent dye (SYBR Green) to detect parasite DNA following cell lysis. Because mature erythrocytes lack DNA, only Plasmodium-derived DNA is detected.
The SYBR Green viability assay was adapted from a method described previously (Plouffe et al., 2008). For screening 3 ul culture medium was dispensed into 1536 well black clear bottom plates (Aurora Biotechnologies) using a Multidrop Combi (Thermo Fisher Scientific Inc.), 23 nL of compounds in DMSO were added by an acoustic dispenser (EDC Biosystems), and 5 ul of erythrocytes infected with P. falciparum (0.3% parasitemia, 2.5% hematocrit final concentration) were added. The plates were incubated at 37 C in a humidified incubator in 5% CO2 for 72 h, and 2 ul lysis buffer (20 mM Tris HCl, 10 mM EDTA, 0.16% saponin, 1.6% triton X, 10X SYBR Green I supplied as 10,000X […] by Invitrogen) was added to each well. The plates were mixed for 25 sec with gentle shaking and incubated overnight at room temperature in the dark. The following morning, fluorescence intensity at 485(14) nm excitation and 535(25) nm emission wavelengths was measured on an EnVision (Perkin Elmer) plate reader. Plate reads were normalized relative to the control inhibitor (0.29 uM artemisinin) and vehicle (DMSO) wells present on each plate and then corrected by an algorithm using vehicle-only control plates at the beginning and end of the compound plate stack.

outcome, inactive:
CN(C)c1ccc2nc3ccc(=[N+](C)C)cc-3sc2c1
C=CCn1c(=O)c2cnc(Nc3ccc(N4CCN(C)CC4)cc3)nc2n1-c1cccc(C(C)(C)O)n1
CC(C)n1nc(-c2ccc3oc(N)nc3c2)c2c(N)ncnc21
COc1cc(NC(C)CCCN)c2ncccc2c1 (stereo not given)
CC[C@@]1([C@@H]2O[C@@H]([C@H]3O[C@@](O)(CO)[C@H](C)C[C@H]3C)C[C@H]2C)CC[C@H]([C@]2(C)CC[C@]3(C[C@H](O)[C@@H](C)[C@@H]([C@@H](C)[C@@H](OC)[C@H](C)C(=O)O)O3)O2)O1
O=C(Nc1ccc([N+](=O)[O-])cc1Cl)c1cc(Cl)ccc1O
CCCCN(CCCC)CC(O)c1cc(Cl)cc2c1-c1ccc(Cl)cc1C2=Cc1ccc(Cl)cc1 (stereo not given)
CN(Cc1cnc2nc(N)nc(N)c2n1)c1ccc(C(=O)N[C@@H](CCC(=O)O)C(=O)O)cc1
COc1ncnc(NS(=O)(=O)c2ccc(N)cc2)c1OC
CC(C)N=C(N)N=C(N)Nc1ccc(Cl)cc1
COc1cc(NCc2ccc3nc(N)nc(N)c3c2C)cc(OC)c1OC
CCc1nc(N)nc(N)c1-c1ccc(Cl)cc1
C=C[C@@H]1CN2CC[C@@H]1C[C@H]2[C@H](O)c1ccnc2ccc(OC)cc12
CCc1cc(Nc2nccc(-c3c(-c4ccc(OC)c(C(=O)Nc5c(F)cccc5F)c4)nc4ccccn34)n2)c(OC)cc1N1CCC(N2CCN(S(C)(=O)=O)CC2)CC1
CC[C@H]1CN2CCc3cc(OC)c(OC)cc3[C@H]2C[C@@H]1C[C@@H]1NCCc2cc(OC)c(OC)cc21
COC(=O)[C@]12CCC(C)(C)C[C@@H]1[C@@H]1C(=O)C=C3[C@@]4(C)C=C(C#N)C(=O)C(C)(C)[C@@H]4CC[C@@]3(C)[C@]1(C)CC2
C=CCNC1=C2C[C@@H](C)C[C@H](OC)[C@@H](O)[C@@H](C)C=C(C)[C@H](OC(N)=O)[C@@H](OC)C=CC=C(C)C(=O)NC(=CC1=O)C2=O
COc1cc(C)c2c(Oc3cccc(C(F)(F)F)c3)c(OC)cc(NCCCC(C)N)c2n1 (stereo not given)
COc1cc2nc(N3CCCN(C)CC3)nc(NC3CCN(Cc4ccccc4)CC3)c2cc1OC
COC(=O)c1ccc2c(C(=Nc3ccc(N(C)C(=O)CN4CCN(C)CC4)cc3)c3ccccc3)c(O)[nH]c2c1
CO[C@H]1O[C@@H]2O[C@@]3(C)CC[C@@H]4[C@@H](C)CC[C@@H]([C@H]1C)[C@@]24OO3
Cn1cc(C2=C(c3c4n(c5ccccc35)CCC(CN)C4)C(=O)NC2=O)c2ccccc21 (stereo not given)
Cn1c(=O)c(-c2c(Cl)cccc2Cl)cc2cnc(Nc3cccc(C(=O)O)c3)nc21
CO[C@H]1C=CO[C@@]2(C)Oc3c(C)c(O)c4c(O)c(c(C=NN5CCN(C)CC5)c(O)c4c3C2=O)NC(=O)C(C)=CC=C[C@H](C)[C@H](O)[C@@H](C)[C@@H](O)[C@@H](C)[C@H](OC(C)=O)[C@H]1C
CCN(CC)CCNC(=O)c1c(C)[nH]c(C=C2C(=O)Nc3ccc(F)cc32)c1C
CC(=NNC(=S)N1CCC1)c1ccccn1
CN[C@@H](C)C(=O)N[C@H]1CCCC[C@H]2CC[C@@H](C(=O)N[C@@H](c3ccccc3)c3cn(CCCCc4ccc(CCCCn5cc([C@@H](NC(=O)[C@@H]6CC[C@@H]7CCCC[C@H](NC(=O)[C@H](C)NC)C(=O)N76)c6ccccc6)nn5)cc4)nn3)N2C1=O
C#Cc1cccc(Nc2ncnc3cc(OC)c(OCCCCCCC(=O)NO)cc23)c1
C[C@H]1Cc2c([nH]c3cc(Cl)c(F)cc23)[C@@]2(N1)C(=O)Nc1ccc(Cl)cc12
CC(C)[C@H](C(=O)Nc1ccc(C(=O)NO)cc1)c1ccccc1
CSc1cccc(Nc2ncc3cc(-c4c(Cl)cccc4Cl)c(=O)n(C)c3n2)c1
O=C(Nc1cn[nH]c1-c1nc2ccc(CN3CCOCC3)cc2[nH]1)NC1CC1
C=CCNc1c(O)cc2c(O)c1C[C@@H](C)C[C@H](OC)[C@@H](O)[C@@H](C)C=C(C)[C@H](OC(N)=O)[C@@H](OC)C=CC=C(C)C(=O)N2
Cc1cn(-c2cc(NC(=O)c3ccc(C)c(Nc4nccc(-c5cccnc5)n4)c3)cc(C(F)(F)F)c2)cn1
CCn1nnc2c(N3CCOCC3)nc(-c3ccc(NC(=O)Nc4ccc(C(=O)N5CCN(C)CC5)cc4)cc3)nc21
CC(=O)Nc1nc(C)c(-c2ccc(Cl)c(S(=O)(=O)NCCO)c2)s1
COc1ccc(-c2ccc3ncc4c(c3c2)n(-c2ccc(N3CCNCC3)c(C(F)(F)F)c2)c(=O)n4C)cn1
Nc1ccc(-c2ccc3ncc4ccc(=O)n(-c5cccc(C(F)(F)F)c5)c4c3c2)cn1
NC1CCC(Nc2nc(Nc3ccc(C(=O)N4CCCCC4)cc3)c3ncn(-c4cccc(F)c4)c3n2)CC1 (stereo not given)

Activity change, inactive:
CCC(C=C[C@@H]1OC(=O)C=C[C@H]1C)=C[C@H](C)CC=CC(C)=C[C@@H](C)C(=O)[C@@H](C)[C@H](O)[C@@H](C)CC(C)=CC(=O)O 22.5% [at 1.88 µM]
